The record followed here is PubChem BioAssay.

SMILES strings stand for the structures. Several values for one entry are separate records, joined by “and”; a condition that tells them apart may be missing. Equal entries are not always repeated. Activity calls are given as the source filed them.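 The calls were made as follows, unless noted: active = compounds whose cell count with miR-34 switched on is under 0.7 times the count with it off; inactive = the rest.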

The nature of experiment [1]: sensitizers of A549 cells to miR-34 induction, primary screen, imaging, A549 dox-inducible miR-34, nuclei and caspase counts (AID 1347080). The following applies: A549 miR-34 inducible, Hoechst nuclei count, 48 h.
The nature of experiment [2]: survival rescue of mitochondrial mutant cells in low glucose, primary screen, MELAS cybrids, Rieske KO mouse fibroblasts, CellTiter-Glo (AID 1508586;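 active = mean z-score across replicates of 1.96 or higher in either the MELAS or the Rieske mutant cell line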;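 also: z relative to plate mean and SD of compound and empty wells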). (In general: ATP-based viability assays read luminescence as a measure of living cells.)
Experiment [3] concerns the target NAD(+) hydrolase SARM1 (Homo sapiens) (UniProt Q6SZW1). In words: SARM1 TIR NADase inhibitors, cell lysate, NAD-Glo luminescence (AID 1508614;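 active = compound whose remaining NAD level is above about 45 nM, limit read from the data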;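 also: higher remaining NAD means stronger inhibition of SARM1 NADase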). Particulars: SAM-TIR HEK293T lysate NADase, at 1 µM, stronger effect = higher value.
Experiment [4] has as its target Mitogen-activated protein kinase 7 (Homo sapiens) (UniProt Q13164). As to the kind of experiment: ERK5 transactivation activators in reporter cells, primary screen, cell-based, HTS (AID 1508626;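 active = luciferase signal above three times the same-plate solvent-only control wells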;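 also: luciferase driven by Gal4-ERK5 fusion binding five Gal4 sites before minimal TATA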). The following applies: HeLa Gal4-ERK5 transactivation, 18 h, at 5 µM, stronger effect = higher value.
The nature of experiment [5]: viability rescue of complex I mutant cybrids, primary screen, cell-based, galactose medium, ATP luminescence (AID 1645843;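 active = z-score of at least 1.8 in each of two replicates, scored against plate mean and spread of sample wells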;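 also: positive z means more ATP and so rescue of galactose-driven cybrid death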). The following applies: complex I mutant cybrid cells, 72 h, stronger effect = higher value.
[6] abbreviates: stronger effect = lower value, cell number ratio, induced over uninduced.
The mark [7] stands for this setting: measured here: relative caspase fold change +Dox/-Dox.
Where [8] appears, read: measured here: total cells with miR-34 induction, stronger effect = lower value.
The mark [9] stands for this setting: measured here: total cells without miR-34 induction.
Where [10] appears, read: MELAS cybrid survival, CellTiter-Glo 48 h, stronger effect = higher value.
The mark [11] stands for this setting: Rieske KO mouse fibroblast survival, CellTiter-Glo 72 h.

Sequence of NAD(+) hydrolase SARM1 (Homo sapiens) (Q6SZW1 whole entry, looked up, the tested form may be a part): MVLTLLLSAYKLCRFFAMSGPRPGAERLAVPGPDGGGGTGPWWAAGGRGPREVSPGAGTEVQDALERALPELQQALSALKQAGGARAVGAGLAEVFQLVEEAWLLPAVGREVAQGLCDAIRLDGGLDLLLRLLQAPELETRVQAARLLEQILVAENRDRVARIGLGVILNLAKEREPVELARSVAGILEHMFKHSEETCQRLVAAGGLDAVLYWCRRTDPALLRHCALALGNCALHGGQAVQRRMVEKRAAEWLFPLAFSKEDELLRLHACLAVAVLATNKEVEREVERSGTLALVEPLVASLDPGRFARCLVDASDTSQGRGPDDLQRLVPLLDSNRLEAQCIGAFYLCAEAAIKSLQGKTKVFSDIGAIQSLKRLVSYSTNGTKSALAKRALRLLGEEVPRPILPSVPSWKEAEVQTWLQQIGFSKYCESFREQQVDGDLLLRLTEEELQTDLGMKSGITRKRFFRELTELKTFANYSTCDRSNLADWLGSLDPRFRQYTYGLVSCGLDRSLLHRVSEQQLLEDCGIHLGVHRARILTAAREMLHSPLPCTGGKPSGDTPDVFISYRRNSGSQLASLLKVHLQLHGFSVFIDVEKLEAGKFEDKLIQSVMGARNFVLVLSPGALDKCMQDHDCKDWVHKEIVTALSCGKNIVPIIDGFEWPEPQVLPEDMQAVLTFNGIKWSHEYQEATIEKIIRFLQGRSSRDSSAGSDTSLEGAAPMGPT
Sequence of Mitogen-activated protein kinase 7 (Homo sapiens) (Q13164 whole entry, looked up, the tested form may be a part): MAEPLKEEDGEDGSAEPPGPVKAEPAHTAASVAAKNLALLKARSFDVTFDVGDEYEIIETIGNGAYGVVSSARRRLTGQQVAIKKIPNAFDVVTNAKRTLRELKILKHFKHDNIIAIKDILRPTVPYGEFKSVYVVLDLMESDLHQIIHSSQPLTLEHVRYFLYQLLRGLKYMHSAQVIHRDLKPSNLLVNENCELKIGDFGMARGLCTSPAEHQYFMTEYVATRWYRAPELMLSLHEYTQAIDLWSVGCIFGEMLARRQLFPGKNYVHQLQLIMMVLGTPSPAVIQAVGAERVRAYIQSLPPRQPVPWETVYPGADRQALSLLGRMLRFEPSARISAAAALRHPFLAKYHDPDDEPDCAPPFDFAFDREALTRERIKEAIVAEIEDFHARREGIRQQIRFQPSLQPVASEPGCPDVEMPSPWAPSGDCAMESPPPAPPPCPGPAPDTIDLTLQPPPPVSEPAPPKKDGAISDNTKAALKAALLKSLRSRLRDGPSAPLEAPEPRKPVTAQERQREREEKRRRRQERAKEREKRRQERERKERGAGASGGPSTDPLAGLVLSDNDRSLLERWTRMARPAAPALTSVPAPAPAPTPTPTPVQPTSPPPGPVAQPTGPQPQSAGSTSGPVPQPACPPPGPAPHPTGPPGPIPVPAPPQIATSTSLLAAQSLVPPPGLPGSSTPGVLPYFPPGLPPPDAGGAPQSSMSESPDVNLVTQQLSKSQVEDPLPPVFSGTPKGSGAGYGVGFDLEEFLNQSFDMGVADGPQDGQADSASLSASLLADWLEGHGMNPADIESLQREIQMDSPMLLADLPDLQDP

Turning to `CCCCOC(=O)c1ccc(N)cc1`, the fold change in experiment [1] (setting [6]) is 0.764 (inactive) and 0.971 (inactive); in experiment [1] (setting [7]), 1.56 and 1.88. For the same compound, the cell count in experiment [1] (setting [8]) was 6730 and 8980; in experiment [1] (setting [9]), 8820 and 9260. Moreover, the z-score in experiment [2] (setting [10]) is 0.902 (inactive); in experiment [2] (setting [11]), -0.282. Besides, the remaining NAD in experiment [3] was 10 nM (inactive). Also, the luciferase signal in experiment [4] was 56 AU (inactive).
With `CCCCOc1cc(C(=O)NCCN(CC)CC)c2ccccc2n1`, the fold change in experiment [1] (setting [6]) was 0.83 (inactive) and 0.969 (inactive) and 0.813 (inactive); in experiment [1] (setting [7]) it was 0.865 and 0.646 and 1.83. Also, the cell count in experiment [1] (setting [8]) was 7720 and 7790 and 10400; in experiment [1] (setting [9]), 9300 and 8040 and 12800. For the same compound, the z-score in experiment [2] (setting [10]) is -0.328 (inactive) and -0.63 (inactive); in experiment [2] (setting [11]) it was -0.208 and 0.449. The remaining NAD in experiment [3] is 10 nM (inactive). Also, the luciferase signal in experiment [4] is 40 AU (inactive).
With `CN1[C@@H]2CC[C@H]1CC(OC(=O)C(O)c1ccccc1)C2` (stereo partly specified), the fold change in experiment [1] (setting [6]) is 0.916 (inactive); in experiment [1] (setting [7]), 1.3. In addition, the cell count in experiment [1] (setting [8]) worked out at 8240; in experiment [1] (setting [9]), 9000. Also, the results for the z-score in experiment [2] (setting [10]) and in experiment [2] (setting [11]) were 0.652 (inactive) and 0.375, respectively. Moreover, in experiment [3], the remaining NAD was 10 nM (inactive). Moreover, the luciferase signal in experiment [4] was 40 AU (inactive).
For the compound `O=C(OCC(O)CO)c1ccccc1Nc1ccnc2cc(Cl)ccc12` (stereo unspecified), the fold change in experiment [1] (setting [6]) is 0.91 (inactive); in experiment [1] (setting [7]) it was 1.28. In addition, the cell count in experiment [1] (setting [8]) was 8940; in experiment [1] (setting [9]) it was 9820. Further, the z-score in experiment [2] (setting [10]) is 1.77 (inactive); in experiment [2] (setting [11]) it was 0.884. Also, the remaining NAD in experiment [3] is 10 nM (inactive). For the same compound, the luciferase signal in experiment [4] was 176 AU (active).
For the compound `CCN(CC)CCNC(=O)c1cc(Br)c(N)cc1OC`, the fold change in experiment [1] (setting [6]) was 0.86 (inactive); in experiment [1] (setting [7]), 1.23. Moreover, the cell count is 8310 in experiment [1] (setting [8]) and 9660 in experiment [1] (setting [9]). For the same compound, the z-score in experiment [2] (setting [10]) is -0.546 (inactive); in experiment [2] (setting [11]) it was 0.146. For the same compound, the remaining NAD in experiment [3] is 10 nM (inactive). In experiment [4], the luciferase signal is 60 AU (inactive).
As to `CC(=O)[C@@]1(O)CC[C@H]2[C@@H]3C[C@H](C)C4=CC(=O)C=C[C@]4(C)[C@@]3(F)[C@@H](O)C[C@@]21C`, the results for the fold change in experiment [1] (setting [6]) and in experiment [1] (setting [7]) were 0.84 (inactive) and 1.39, respectively. Besides, the cell count in experiment [1] (setting [8]) turned out to be 6290; in experiment [1] (setting [9]), 7490. Also, the z-score in experiment [2] (setting [10]) is -0.955 (inactive); in experiment [2] (setting [11]) it was 0.456. Also, the remaining NAD in experiment [3] is 10 nM (inactive). Besides, the luciferase signal in experiment [4] is 76 AU (inactive).
Regarding `CC1=C(C(=O)O)N2C(=O)[C@@H](NC(=O)[C@H](N)c3ccc(O)cc3)[C@H]2SC1`, the fold change in experiment [1] (setting [6]) is 0.85 (inactive); in experiment [1] (setting [7]), 1.87. The results for the cell count in experiment [1] (setting [8]) and in experiment [1] (setting [9]) were 8500 and 10000, respectively. In addition, the z-score was 0.444 (inactive) in experiment [2] (setting [10]) and 0.13 in experiment [2] (setting [11]). Also, the remaining NAD in experiment [3] is 10 nM (inactive). Also, the luciferase signal in experiment [4] was 108 AU (inactive).
As to `CCN(CC)CCNC(=O)COc1ccc(OC)cc1`, the fold change was 0.859 (inactive) and 0.867 (inactive) in experiment [1] (setting [6]); 1.24 and 3.74 in experiment [1] (setting [7]). The cell count is 9000 and 11100 in experiment [1] (setting [8]); 10500 and 12800 in experiment [1] (setting [9]). Further, the z-score in experiment [2] (setting [10]) was 0.396 (inactive); in experiment [2] (setting [11]), -0.0981. The remaining NAD in experiment [3] was 10 nM (inactive). For the same compound, the luciferase signal in experiment [4] was 72 AU (inactive).
On to `CCCCc1nc(Cl)c(CO)n1Cc1ccc(-c2ccccc2-c2nn[nH]n2)cc1`, for which the fold change is 0.884 (inactive) and 0.804 (inactive) in experiment [1] (setting [6]); 0.724 and 6.97 in experiment [1] (setting [7]). Moreover, the cell count is 7690 and 9920 in experiment [1] (setting [8]); 8690 and 12300 in experiment [1] (setting [9]). The z-score in experiment [2] (setting [10]) was -0.213 (inactive) and 0.409 (inactive); in experiment [2] (setting [11]) it was -0.0146 and 0.701. Also, the remaining NAD in experiment [3] was 10 nM (inactive). In addition, in experiment [4], the luciferase signal is 44 AU (inactive).
With `CO[C@]12C[C@@H](COC(=O)c3cncc(Br)c3)CN(C)[C@@H]1Cc1cn(C)c3cccc2c13`, the fold change was 0.861 (inactive) and 0.885 (inactive) and 0.895 (inactive) in experiment [1] (setting [6]); 1.4 and 2.61 and 0.782 in experiment [1] (setting [7]). Moreover, the cell count is 8590 and 11400 and 9340 in experiment [1] (setting [8]); 9980 and 12900 and 10400 in experiment [1] (setting [9]). Also, the z-score in experiment [2] (setting [10]) is 0.949 (inactive) and 0.883 (inactive); in experiment [2] (setting [11]), 0.302 and 0.698; in experiment [5], 1.27 (inactive). For the same compound, the remaining NAD in experiment [3] was 10 nM (inactive). The luciferase signal in experiment [4] is 56 AU (inactive).
Consider `CC1(C)S[C@@H]2[C@H](NC(=O)[C@H](N)c3ccccc3)C(=O)N2[C@H]1C(=O)O`, for which the fold change in experiment [1] (setting [6]) was 0.937 (inactive) and 0.929 (inactive) and 0.871 (inactive); in experiment [1] (setting [7]) it was 0.845 and 0.857 and 1.14. For the same compound, the cell count was 8790 and 10800 and 9210 in experiment [1] (setting [8]); 9380 and 11700 and 10600 in experiment [1] (setting [9]). Moreover, the z-score is 0.56 (inactive) and 0.538 (inactive) in experiment [2] (setting [10]); -0.285 and -0.0992 in experiment [2] (setting [11]); 0.415 (inactive) in experiment [5]. Besides, the remaining NAD in experiment [3] is 10 nM (inactive). In experiment [4], the luciferase signal was 44 AU (inactive).
As for `COc1cccc(OC)c1C(=O)N[C@@H]1C(=O)N2[C@@H]1SC(C)(C)[C@@H]2C(=O)O`, the values for the fold change in experiment [1] (setting [6]) and in experiment [1] (setting [7]) were 0.949 (inactive) and 0.959, respectively. In addition, the cell count was 11700 in experiment [1] (setting [8]) and 12400 in experiment [1] (setting [9]). Further, the z-score in experiment [2] (setting [10]) was -0.625 (inactive); in experiment [2] (setting [11]), -0.275. For the same compound, the remaining NAD in experiment [3] was 10 nM (inactive). Besides, the luciferase signal in experiment [4] is 32 AU (inactive).
On to `O=C(CCCCC(=O)Nc1c(I)cc(I)c(C(=O)O)c1I)Nc1c(I)cc(I)c(C(=O)O)c1I`, for which the fold change was 0.893 (inactive) in experiment [1] (setting [6]) and 1.51 in experiment [1] (setting [7]). The figures for the cell count in experiment [1] (setting [8]) and in experiment [1] (setting [9]) were 9730 and 10900, respectively. The z-score is 0.645 (inactive) in experiment [2] (setting [10]) and -0.141 in experiment [2] (setting [11]). In experiment [3], the remaining NAD was 10 nM (inactive). The luciferase signal in experiment [4] is 44 AU (inactive).
